# High-throughput results from PubChem.
# This is a sample that favours compounds with a hit; in the whole collection about 2.5% have one here.
# AF4-AF9 inh = MLL-AF4/AF9 protein interaction inhibition; P42568; AlphaScreen, biotin-AF4 peptide binding to FLAG-AF9; inhibition, % at 10 µM; actives 0.47% (n = 350,000); AID 651704;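 active = every replicate reaching a set inhibition limit, whatever the replicate mean, cut at about 25% in these data; inconclusive = mean inhibition reaches that limit but some replicates miss it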;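 also: 0% = plate neutral control median and 100% = total signal loss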
# Target sequence (P42568 whole entry, looked up): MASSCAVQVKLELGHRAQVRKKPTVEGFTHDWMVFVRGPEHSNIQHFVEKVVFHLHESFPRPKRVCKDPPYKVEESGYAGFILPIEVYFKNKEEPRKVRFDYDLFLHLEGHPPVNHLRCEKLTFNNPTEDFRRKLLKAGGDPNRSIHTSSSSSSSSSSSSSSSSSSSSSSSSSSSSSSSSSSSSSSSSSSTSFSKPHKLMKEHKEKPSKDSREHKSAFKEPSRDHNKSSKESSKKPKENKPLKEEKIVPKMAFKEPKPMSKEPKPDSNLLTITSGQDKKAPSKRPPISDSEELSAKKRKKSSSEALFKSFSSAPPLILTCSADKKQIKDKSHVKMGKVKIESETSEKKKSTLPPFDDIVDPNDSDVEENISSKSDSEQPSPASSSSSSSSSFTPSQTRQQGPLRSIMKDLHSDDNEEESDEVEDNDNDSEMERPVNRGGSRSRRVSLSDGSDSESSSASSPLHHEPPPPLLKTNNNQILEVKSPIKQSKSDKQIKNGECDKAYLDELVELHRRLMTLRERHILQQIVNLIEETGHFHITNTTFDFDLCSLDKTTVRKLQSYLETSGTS
# NSD2 inh = blocks human histone methyltransferase NSD2; O96028; NSD2 peptide methylation, AlphaScreen, 120 min; inhibition, % at 12.5 µM; actives 0.54% (n = 310,000); in the data active = inhibition above about 50%
# Casp6 inh = blocks human caspase-6 cleavage activity; P55212; actives 0.53% (n = 350,000); purified caspase-6, Z-VEID-R110 cleavage fluorescence; inhibition, % at 12.5 µM;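 active = mean inhibition across replicates at least about 35%, with every replicate also reaching that limit, limit read from the data; inconclusive = only one of the two criteria met; inactive = neither criterion met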;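 also: 0% = median of neutral control wells and 100% = no fluorescence left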
# Ecoli rRNA inh = selective bacterial rRNA inhibition in E. coli. E. coli WT GFP vs humanized-ribosome RFP mutants, fluorescence, 24 h; stronger effect = lower value; DMSO median 0, no signal -100. GFP signal change (wild-type ribosome), % (test concentration not listed). actives 1.6% (n = 350,000). AID 720706;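 active = significant combined selectivity score with lowered wild-type GFP, culture density cut under 30%, mutant RFP and density less affected; inactive = any of these conditions unmet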
# RAD52 inh = inhibitors of human RAD52 DNA annealing; recombinant RAD52 DNA annealing, FRET fluorescence; actives 0.46% (n = 360,000); P43351; AID 651710; inhibition, % at 18.7 µM;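 active = every replicate showing at least 50% inhibition; inconclusive = mean inhibition at least 50% but not in every replicate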
# DNA binder FP = binds DNA, flagging false RAD52 inhibitor hits | shares compounds with RAD52 inh | Salmon sperm DNA/acridine orange FP displacement, DNA binding | AC50, µM | actives 8% (n = 1,000) | AID 652128;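 active = fitted half-maximal concentration for signal loss at or below twice the highest dose tested, in every separate run, actives reach about 64 µM in these data; inconclusive = runs disagree, or flat partial signal loss, or poor fit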
# * hit, by the source's call; i = inactive; ? = inconclusive; / = no result shown.
SMILES,AF4-AF9 inh,NSD2 inh,Casp6 inh,Ecoli rRNA inh,RAD52 inh,DNA binder FP
CC=Cc1ccc2n(c1=O)C[C@@H]1[C@@H](CO)[C@H](C(=O)NCCc3ccccc3)[C@H]2N1C (mixture of isomers),1,/,-3,2,-4,/
Cc1cc(N2CCN(C)CC2)nc2ccc(NC(=S)NCCCN3CCN(C)CC3)cc12,4,7,-65,9,82*,i
C[C@@H]1CN([C@@H](C)CO)C(=O)c2cccc(NC(=O)Nc3ccc4c(c3)OCO4)c2O[C@@H]1CN(C)Cc1ccc(Oc2ccccc2)cc1,14,/,3,-2,53,i
CCn1c(C)c(C(C)=O)c(NCc2ccccc2)nc1=S,19,/,2,-7,68*,i
CCN1CCN(c2ccc(Nc3ccnc4ccccc34)cc2)CC1,20,25,-47,/,95*,i
CCCNc1nc(Cl)nc(NCc2cccnc2)n1,15,42,-11,17,85*,i
CO[C@@H]1CC[C@@H]2CCN(C)C(=O)CCCN(C)C(=O)c3cccc(C#N)c3OC[C@H]1O2,14,/,3,1,-2,/
O=S(=O)(c1ccccc1)N1[C@@H]2CNC[C@H]1C2c1ccc(/C=C/c2ccccc2)cc1 (some centres undefined),-2,/,2,-9,49,/
C[C@@H]1CN([C@H](C)CO)C(=O)Cc2cc(NS(=O)(=O)c3cccs3)ccc2O[C@@H]1CN(C)Cc1ccc(Cl)c(Cl)c1,0,/,-3,-5,22,/
COC(=O)c1c(NC(=O)c2ccc(S(=O)(=O)N3CC(C)OC(C)C3)cc2)sc2c1CCN(C)C2 (centres undefined),-2,0,-4,10,51*,i
O=C(NCCO)c1cc([N+](=O)[O-])cc2c1C=Cc1ccccc1O2,1,6,1,-18,-16,/
Cc1cc(N)ccc1NC(=O)CN1CCCC1,4,-1,-82,-1,101*,i
Cc1cc(C(=O)Nc2cccc3c2O[C@H](CN(C)C(=O)Nc2ccc4c(c2)OCO4)[C@@H](C)CN([C@@H](C)CO)C3=O)n(C)n1,-3,/,1,-2,-2,/
COc1ccc2c3c([nH]c2c1)[C@@H](CO)NCC31CN(C(=O)C2CCCC2)C1,-3,/,2,-1,-18,/
COc1ccc(CN(C)C[C@@H]2OCCCC[C@H](C)Oc3ccc(NS(=O)(=O)c4cccs4)cc3C(=O)N([C@@H](C)CO)C[C@@H]2C)cc1,5,/,-2,0,29,/
CC(C)c1ccc(CNc2nc(NCC3CC3)nc3ccsc23)cc1,0,-2,-1,-61,71*,i
CN(C)Cc1c(OC(=O)c2ccc(N)cc2)ccc2ccccc12,-4,0,0,-6,59*,i
CCOc1cc2[nH]c(=S)n(Cc3ccc(C(=O)NCCN(CC)CC)cc3)c(=O)c2cc1OCC,-1,15,-14,14,53*,i
CCN1[C@H](C(=O)NCc2ccc(F)cc2)[C@@H](CO)[C@@H]2Cn3c(ccc(-c4ccccc4OC)c3=O)[C@@H]21,2,/,-4,-4,5,/
CCCCCCCCCCCCCCC(O)C[N+](C)(CCO)CCO (centres undefined),7,-2,-193,-62,85*,?
CN(C)CCN(C(=O)c1cc(Cl)sc1Cl)c1nc2ccc(F)cc2s1,13,0,-1,-2,-4,/
CCOC(=O)c1cnc2c(C)cc(C)cc2c1NCCCN1CCOCC1,3,1,-6,-3,68*,i
CN(C)C(CNC(=O)c1ccc(Br)cc1)c1ccco1 (centres undefined),1,-2,-1,11,-9,/
O=C(Nc1ccccc1F)N1C[C@H]2[C@@H](c3ccccc31)[C@@H](CO)N2C(=O)Cc1ccccc1,-1,/,-4,4,-8,/
CC=Cc1ccc2n(c1=O)C[C@@H]1[C@@H](CO)[C@H](C(=O)Nc3ccc(-c4ccccc4)cc3)N(C)[C@H]21 (mixture of isomers),7,/,-2,-2,-17,/
O=C(C[C@@H]1C[C@H]2c3cc(NC(=O)Nc4ccccc4)ccc3O[C@H]2[C@@H](CO)O1)NCC1CC1,-3,/,-7,1,-5,/
C[C@H]1CN([C@@H](C)CO)C(=O)c2cccc(NS(=O)(=O)c3ccccc3)c2O[C@H]1CN(C)S(=O)(=O)c1ccc(Cl)cc1,/,/,/,-2,/,/
COc1ccccc1CNC(=O)C[C@@H]1C=C[C@H](NC(C)=O)[C@@H](CO)O1,-2,/,2,4,-8,/
